POLK inh = qHTS for Inhibitors of Polymerase Kappa; DNA polymerase kappa (Homo sapiens), Q9UBT6; purified Pol kappa, fluorescent DNA synthesis assay, 10 min; Potency, µM (doses to about 107 µM), hits mostly inhibitors; 400,000 compounds, 0.53% hits
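First, compounds were pin-transferred onto 10 nM Pol kappa. After 15 min at room temperature, substrate was added to 50 nM final. Fluorescence was then measured kinetically at 0 and 10 min.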
PI5P4Ka inh = qHTS for Inhibitors of phosphatidylinositol 5-phosphate 4-kinase (PI5P4K); max response, %; Phosphatidylinositol 5-phosphate 4-kinase type-2 alpha (Homo sapiens), P48426; AID 652105, 2013; PI5P4Kalpha enzyme, ADP-Glo luminescence, 60 min; hits give low values; 330,000 compounds, 1.2% hits; active = max response of -50% or lower; inconclusive = between -30% and -50%; inactive = -30% or higher; note: value at the top dose of about 77 µM
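ADP-Glo luminescence end-point read after a 60 min room-temperature kinase reaction of PI5P4Kalpha plus substrate, initiated with ATP at 5 microM final. Buffer: 0.038 M HEPES pH 7.4, EGTA, 0.1% CHAPS, 5% DMSO.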
WRN inhibitor = qHTS for Inhibitors of WRN Helicase | Potency, µM (top dose mostly 114 µM), actives largely listed as inhibitors | AID 651768, 2012 | WRN helicase unwinding, fluorescent forked duplex, kinetic | 360,000 compounds, 0.46% hits | Bifunctional 3'-5' exonuclease/ATP-dependent helicase WRN (Homo sapiens), Q14191; note: nearly all actives have a fitted effect of over 55% in size
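WRN at 20 nM final was preincubated with compound for 15 min at room temperature; reaction started with 100 nM forked duplex oligonucleotide carrying fluorophore and quencher plus 2 mM ATP (final). Unwinding followed kinetically by red fluorescence (ex 525/em 598 nm).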
POLH inh = qHTS for Inhibitors of Polymerase Eta; recombinant Pol eta, fluorescent DNA replication assay; 390,000 compounds, 1.2% hits; DNA polymerase eta (Homo sapiens), Q9Y253; Potency, µM (doses to about 114 µM), most hits filed as inhibitors; AID 588591, 2011
Target sequence (Q9Y253 whole entry, looked up): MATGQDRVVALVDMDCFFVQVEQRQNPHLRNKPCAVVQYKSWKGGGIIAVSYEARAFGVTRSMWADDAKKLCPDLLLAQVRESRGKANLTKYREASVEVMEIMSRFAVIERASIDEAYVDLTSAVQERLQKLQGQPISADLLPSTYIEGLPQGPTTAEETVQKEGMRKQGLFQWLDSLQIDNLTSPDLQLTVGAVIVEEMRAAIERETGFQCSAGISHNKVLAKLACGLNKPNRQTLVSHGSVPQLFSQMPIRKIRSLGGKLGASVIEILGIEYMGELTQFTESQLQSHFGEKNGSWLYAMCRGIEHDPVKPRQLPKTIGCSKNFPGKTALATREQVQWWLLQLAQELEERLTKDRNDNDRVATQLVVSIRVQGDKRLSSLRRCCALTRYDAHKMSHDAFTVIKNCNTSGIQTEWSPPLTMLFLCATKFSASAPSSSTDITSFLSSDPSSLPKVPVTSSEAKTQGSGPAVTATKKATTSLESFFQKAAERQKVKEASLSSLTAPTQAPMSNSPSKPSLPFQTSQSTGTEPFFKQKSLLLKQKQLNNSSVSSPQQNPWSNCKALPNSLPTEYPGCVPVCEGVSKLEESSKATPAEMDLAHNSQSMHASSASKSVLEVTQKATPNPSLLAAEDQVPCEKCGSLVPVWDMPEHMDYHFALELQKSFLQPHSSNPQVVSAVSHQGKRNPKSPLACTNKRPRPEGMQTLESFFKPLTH
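Pol eta (10 nM) was preincubated with compounds for 15 min at room temperature, after which fluorescent replication substrate (50 nM final) was added to start the reaction. Fluorescence was read kinetically at 0 and 10 min.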
Pol iota inh = qHTS for Inhibitors of Polymerase Iota | Pol iota fluorescent replication assay, 10 min | Potency, µM (titrated, usually from 115 µM), hits mostly inhibitors | 390,000 compounds, 1% hits | AID 588590, 2011
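Pol iota at 10 nM preincubated 15 min with compounds at room temperature; reaction started with fluorescent substrate, 50 nM final. Fluorescence read kinetically at 0 and 10 min; buffer-only wells as negative control.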
Pol beta inh = qHTS Assay for Inhibitors of DNA Polymerase Beta | Pol beta primer extension/strand displacement, fluorescence kinetic | Potency, µM (top dose mostly 114 µM), most hits filed as inhibitors | 340,000 compounds, 1.3% hits | AID 485314, 2010
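Curves were derived by four-parameter Hill fits of normalized qHTS data. The kinetic fluorescent primer-extension read was taken at 0 and 10 min after 50 nM substrate, following a 15 min room-temperature preincubation of 10 nM enzyme with compounds.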
A number is an active result; [ ] = another dose, or the depositor's remark. This is a sample that favours compounds with a hit; in the whole collection about 2.8% have one here. Unless noted, calls come from the whole dose curve; as a rule, active = well fitted curve in the direction sought with a large enough effect; inconclusive = small, poorly fitted or top-dose-only effect, or another doubt; inactive = no such curve, though single readings can be large; an effect the other way counts as inactive or inconclusive.

For O=C(O)c1cccc(N/N=C/c2cc(Br)cc(Br)c2O)c1 the results were POLK inh inconclusive, PI5P4Ka inh inactive, WRN inhibitor inconclusive, POLH inh inconclusive, Pol iota inh inconclusive and Pol beta inh inconclusive.
`CCCCc1ccc(-c2ccc(C)cc2O)nc1` gave POLK inh inactive, PI5P4Ka inh inactive, WRN inhibitor inactive, POLH inh inactive, Pol iota inh inactive and Pol beta inh 28µM.
For CC(=O)Nc1ccc(S(=O)(=O)Nc2ccc3c(c2)C(=O)OC3)cc1 the results were Pol beta inh inactive.
`NC1=NC(=O)/C(=C/c2cccs2)S1` gave POLK inh inactive, WRN inhibitor inactive, POLH inh inactive, Pol iota inh inactive and Pol beta inh inactive.
Screening Cc1ccc(NC(=O)COC(=O)CC2CCCC2)cc1Cl returned Pol beta inh inactive.
Screening O=C(Cc1cccc2ccccc12)N/N=C/c1ccc(OC(=O)/C=C/c2ccco2)cc1 returned POLK inh inconclusive, PI5P4Ka inh inconclusive, WRN inhibitor inactive, POLH inh inconclusive, Pol iota inh inconclusive and Pol beta inh 10µM.
Cc1cc(OCC(=O)OC(C)C(=O)Nc2ccc(N3CCOCC3)cc2)ccc1Cl (stereo unspecified) was read as POLK inh inactive, PI5P4Ka inh inactive, WRN inhibitor inactive, POLH inh inactive and Pol iota inh inactive.
For Cc1cc(N2C(=O)C(O)=C(C(=O)c3cc4ccccc4o3)C2c2ccc(Br)cc2)no1 (stereo unspecified) the results were POLK inh inactive, PI5P4Ka inh -67, WRN inhibitor inactive, POLH inh inactive, Pol iota inh inactive and Pol beta inh inactive.
For CN1CCN(C(=O)/C=C/c2ccc(C#N)cc2)CC1 the results were POLK inh inactive, PI5P4Ka inh inactive, WRN inhibitor inactive, POLH inh inactive, Pol iota inh inactive and Pol beta inh inactive.
For Cc1ccc(C)n1-c1ccc(-c2ccn[nH]2)cc1 the results were POLK inh inactive, PI5P4Ka inh inactive, WRN inhibitor inactive, POLH inh inactive, Pol iota inh inactive and Pol beta inh 22µM.
CCOC(=O)C1CCCN(C(=O)CSc2nc(C)cc(C)n2)C1 (stereo unspecified) was read as POLK inh inactive, PI5P4Ka inh inactive, WRN inhibitor inactive, POLH inh inactive, Pol iota inh inactive and Pol beta inh inactive.
CCCCCCn1c(=O)n2n(c1=O)[C@@H]1CN(S(=O)(=O)c3ccc(C)cc3)C[C@]1(O)[C@@H](OC(=O)NC1CCCC1)C2 was read as PI5P4Ka inh inactive, WRN inhibitor inactive and POLH inh inactive.
CSC1=C(C#N)C(=O)NC(c2ccc(Cl)cc2)S1 (stereo unspecified) was read as POLK inh inactive, PI5P4Ka inh inactive, WRN inhibitor inactive[11.6 µM], POLH inh 79.4µM, Pol iota inh inactive and Pol beta inh inactive.
CCOc1ccccc1N1CCN(c2nc3ccccc3nc2C(C#N)C(=O)OC)CC1 (stereo unspecified) was read as POLK inh inactive, PI5P4Ka inh inactive, WRN inhibitor inactive, POLH inh inconclusive, Pol iota inh inactive and Pol beta inh inactive.
O=C(NC(=S)Nc1ccc(NC(=O)c2cccs2)cc1)c1cc2ccccc2o1 was read as POLK inh inactive, PI5P4Ka inh inactive, WRN inhibitor inactive, POLH inh inconclusive, Pol iota inh inactive and Pol beta inh 12.6µM.
O=c1cc(-c2ccccc2Cl)oc2c([N+](=O)[O-])ccc(O)c12 was read as POLK inh inactive.
For Cc1[nH]n(-c2ncc(-c3ccc(Cl)cc3)s2)c(=O)c1C(c1ccc(Cl)cc1)C(C#N)C#N (stereo unspecified) the results were POLK inh inconclusive, PI5P4Ka inh -69.6, WRN inhibitor inconclusive, POLH inh 31.6µM, Pol iota inh inactive and Pol beta inh 17.8µM.
`Cc1cccc(CNC(=O)c2ccc3oc(=O)n(Cc4ccccc4)c3c2)c1` gave POLK inh inactive, POLH inh inactive, Pol iota inh inactive and Pol beta inh inconclusive.
`O=C(CCC(=O)N1CCN(c2ccccn2)CC1)c1cccs1` gave POLK inh inactive, PI5P4Ka inh inactive, WRN inhibitor inactive, POLH inh inactive and Pol iota inh inactive.
`Cc1ccc(NC(=O)c2nc[nH]c2C(=O)N2CCOCC2)c(C(=O)c2ccccc2)c1` gave POLK inh inactive, PI5P4Ka inh inconclusive, WRN inhibitor inactive, POLH inh inactive, Pol iota inh 79.4µM and Pol beta inh inconclusive.
Screening CC1=CN2C(=N)/C(=C/c3ccco3)C(=O)N=C2S1 returned POLK inh inactive, PI5P4Ka inh inconclusive, WRN inhibitor inconclusive, POLH inh inconclusive, Pol iota inh inactive and Pol beta inh inconclusive.
Screening N#Cc1c(-c2ccccc2)cc(-c2ccco2)c(C#N)c1N returned Pol beta inh 40µM.
`COc1ccc(-c2noc(-c3ccc(NC(C)c4ccccc4)c([N+](=O)[O-])c3)n2)cc1OC` (stereo unspecified) gave POLK inh inactive, POLH inh inactive, Pol iota inh inactive and Pol beta inh 32µM.
For CCOC(=O)c1ccc(N2C(=O)C3CC=CCC3C2=O)cc1 (stereo unspecified) the results were POLK inh inactive, WRN inhibitor inactive, POLH inh inactive, Pol iota inh 89µM and Pol beta inh inactive.
O=C(COc1ccc(/C=N/NC(=O)c2ccncc2)cc1)Nc1ccc([N+](=O)[O-])cc1 was read as POLK inh inactive, PI5P4Ka inh inactive, WRN inhibitor inactive, POLH inh inactive, Pol iota inh inactive and Pol beta inh inactive.
For Cc1ccccc1NC(=O)c1sc2nc3n(c(=O)c2c1C)N=C(c1ccccc1)CS3 the results were POLK inh inactive, POLH inh inactive, Pol iota inh inactive and Pol beta inh inactive.
For COc1cc(C(=O)NCCSc2ccccc2)cc(OC)c1OC the results were POLK inh inactive, PI5P4Ka inh inactive, WRN inhibitor inactive, POLH inh inactive, Pol iota inh inactive and Pol beta inh inactive.
Screening CC(=O)C1(O)Cc2c(O)c3c(c(O)c2C(OC2CC(N)C(O)C(C)O2)C1)C(=O)c1c(O)cccc1C3=O (stereo unspecified) returned POLK inh 7.1µM and Pol iota inh inconclusive.

Screening results deposited in PubChem by National Center for Advancing Translational Sciences (NCATS).
